# Experimental data reported in PubChem BioAssay AID485314 (National Center for Advancing Translational Sciences (NCATS), 2010).
# Out of some 340,000 compounds screened, about 4,500 (1.3%) were called active. About 5% were inconclusive and are not listed. Shown is part of a subset that was picked to be rich in actives. Values without a mark were called inactive. The call rests on the fitted dose curve; in most records, active means well fitted inhibition curve with a large enough effect; inconclusive means small, poorly fitted or top-dose-only effect, or another doubt; inactive means no such curve, though single readings can be large or run the other way.
# Biological target: DNA polymerase beta (Homo sapiens) (UniProt P06746)
# Assay: qHTS Assay for Inhibitors of DNA Polymerase Beta
# Conditions: Pol beta primer extension/strand displacement, fluorescence kinetic; series mostly up to 114 µM; activity change, negative = inhibition: at the top concentration
# Excerpt: The base excision repair system in human cells is a target for therapeutic modulation of the response to irradiation treatment and DNA-damaging drugs. A key enzyme in this system is the bi-functional DNA polymerase known as DNA polymerase Beta (Pol Beta). The following is a homogeneous kinetic assay to study the primer extension and strand-displacement reaction catalyzed by pol beta.
# A stepwise description of the 1536-well assay is shown in next Table. Three microliters of reagents (buffer in column 3 and 4 as negative control and 10 nM Pol beta in columns 1, 2, and 5-48) was dispensed into 1,536-well black solid-bottomed plate. Compounds (23 nL) were transferred via Kalypsys pin tool equipped with 1536-pin array (10 nL slotted pins, V&P Scientific, San Diego, CA). The plates were incubated for 15 min at room temperature, and 1 uL substrate (50 nM final concentration) were added to start the reaction and immediately read at 0 min read on Viewlux reader. The plate were further incubated for 10 min at room temperature, and then read on Viewlux again. Throughout the screen, reagent bottle and all liquid lines were chilled and made light-tight to minimize reagent degradation. All screening operations were performed on a fully integrated robotic system (Kalypsys, San Diego, CA) containing one RX-130 and two RX-90 anthropomorphic robotic arms (Staubli, Duncan, SC). Library plates were screened starting from the lowest and proceeding to the highest concentration, and a double-dipping step of the highest concentration was required to access higher concentrations of compounds. Vehicle-only plates, with DMSO being pin-transferred to the entire column 5-48 compound area, were inserted uniformly at the beginning and the end of each library in order to monitor for and record any shifts in the background, which can be affected by reagent dispensers or loss in enzyme activity overtime. Screening data were corrected, normalized, and concentration-effect relationships were derived by using publicly-available curve fitting algorithms developed in-house (http://ncgc.nih.gov/pub/openhts). A four parameter Hill equation was fitted to the concentration-response data by minimizing the residual error between the modeled and observed responses.
# On the % scale 0 is the no-effect control and ±100 the full control effect; potency means the concentration at half of the fitted maximal effect.
Compound,"activity change, negative = inhibition",Potency
C=CCN1CCC23c4c5ccc(O)c4O[C@H]2C(=O)CC[C@@]3(O)C1C5 (stereo not given in full),16.9% [at 57.1 µM],–
COc1cccc(N2C(=O)NC(=O)/C(=C\c3cn(C)c4ccccc34)C2=O)c1,-23%,–
O=C1NC(=O)N(c2ccccc2)C(=O)/C1=C/c1ccc([N+](=O)[O-])s1,-41.5%,–
CCCCN1C2CCC1CC(OC(c1ccc(F)cc1)c1ccc(F)cc1)C2 (stereo not given),16.4% [at 57.1 µM],–
O=C(CN1CCCC1=O)NCCc1ccccc1,0.404%,–
Cc1cccc(Cn2cccc(C(=O)Nc3ccc4c(c3)OCCO4)c2=O)c1,0.23%,–
COc1ccc2c3c1O[C@H]1C[C@@H](O)C=C[C@@]31CCN(C)C2,11.5%,–
COc1ccccc1N=C1SCCCN1C,2.97%,–
Cc1cc(/C=C2/C(=O)NC(=O)N(Cc3ccco3)C2=O)c(C)n1-c1ccc(C(=O)O)cc1,–,17.8 µM (active)
COc1ccccc1N=Nc1c(O)[nH]c(=S)[nH]c1=O,-3.75%,–
O=C1NC(=O)N(c2ccc(F)cc2)C(=O)/C1=C/c1ccc2c(c1)CCCN2Cc1ccccc1,-25.1%,–
COc1ccc(N2C(=O)/C(=C/c3ccco3)C(=O)NC2=S)cc1,–,2.82 µM (active)
O=C1CC(=O)N(Cc2ccccc2)C(=O)N1CCCCCCN1C(=O)CC(=O)N(Cc2ccccc2)C1=O,–,28.2 µM (active)
O=Cc1cn(Cc2ccc(F)cc2Cl)c2ccccc12,-14.2%,–
O=C(OCC1O[C@@H](OC(=O)c2cc(O)c(O)c(O)c2)[C@@H](OC(=O)c2cc(O)c(O)c(O)c2)[C@@H](OC(=O)c2cc(O)c(O)c(O)c2)[C@@H]1OC(=O)c1cc(O)c(O)c(O)c1)c1cc(O)c(O)c(O)c1 (stereo not given in full),–,0.158 µM (active)
COc1ccc(CN2C(=O)NC(=O)/C(=C\c3ccc(OC)c(OC)c3OC)C2=O)cc1,-16%,–
CCOc1ccc(-c2cc(C)n3nc(C(=O)Nc4ccc(C)c(C)c4)cc3n2)cc1,–,8.91 µM (active)
NCCc1c[nH]c2ccc(O)cc12,11.3% [at 57.1 µM],–
CCOCCc1c(O)[nH]c(=S)[nH]c1=O,–,35.5 µM (active)
COc1ccccc1N1CCN(C(CNC(=O)Oc2ccccc2)c2cccnc2)CC1 (stereo not given),21.6%,–

Compound,"activity change, negative = inhibition",Potency
Cc1ccc(-c2nn(CCC#N)cc2C(=O)O)cc1C,11.6%,–
CCN1CCN(c2nc3c(c(=O)[nH]2)CCC3)CC1,40.3%,–
Cc1cccc(N2C(=O)NC(=O)/C(=C\c3cnn(-c4ccccc4)c3)C2=O)c1,–,39.8 µM (active)
CC(C)(C)c1ccc(CN2C(=O)CN=C(c3ccccc3)c3ccccc32)cc1,1.27%,–
OC(Cn1c2ccccc2c2ccccc21)C[n+]1ccccc1 (stereo not given),38.7%,–
CN(C)c1ccc(/C=C2\CC3C4CC=C5CC(O)CCC5(C)C4CCC3(C)C2=O)cc1 (stereo not given),15.5%,–
Cc1ccc(NC(=O)N(Cc2ccc3c(c2)OCO3)C2CCN(Cc3ccccc3)CC2)cc1F,-0.703%,–
Cc1ccc(-n2c(/C=C/c3cccc(C(F)(F)F)c3)nc3ccccc3c2=O)cc1,-1.25%,–
O=C1NC(=O)N(Cc2ccco2)C(=O)/C1=C\c1cccn1CCOc1ccccc1,9.43%,–
Cc1ccccc1N1C(=O)NC(=O)/C(=C\c2cc(C)n(C)c2C)C1=O,3.72%,–
C[N+]12CN3CN(CN(C3)C1)C2,36.4%,–
Cc1cc(C=C2C(=O)NC(=O)NC2=O)c(C)n1-c1ccncc1,-12.2%,–
Cc1nnc(NC(=O)c2cccn(Cc3cccc(F)c3)c2=O)s1,9.23%,–
C=CCN(CC=C)C(=O)Nc1ccc(OCC)cc1,-8.07%,–
CCN(CC)C(=O)c1ccc(NC(=O)c2sccc2-c2ccccc2)cc1,-0.659%,–
N[C@@H](Cc1c[nH]c2ccccc12)c1nnc(SCc2c(F)cccc2Cl)o1,4.81%,–
CCOC(=O)c1ncn2c1[C@@H]1CCCN1C(=O)c1cc(OC)ccc1-2,12% [at 57.1 µM],–
Cc1nc2ccccc2c(=O)n1-c1ccc(Cl)cc1Cl,47.9%,–
Cc1c(C(=O)O)cccc1-n1c(C)cc(/C=C2\C(=O)NC(=O)N(c3ccc4c(c3)OCO4)C2=O)c1C,–,11.2 µM (active)
Cc1cc2ccccn2c1C(C[N+](=O)[O-])c1c(F)cccc1Cl (stereo not given),26.7%,–
